Data taken from PubChem BioAssay (NCATS).
Results filed as inconclusive are left out. A call without a number means that no potency is given here. The source made the active and inactive calls. The call rests on the fitted dose curve; tested in HEK293 reporter line.

Experiment: qHTS for Inhibitors of the Functional Ribonucleoprotein Complex (vRNP) of Lassa (LASV) Arenavirus: LASV Primary Screen - GLuc reporter signal (AID 1347082); further: nearly all actives have a fitted effect of over 60% in size
Settings: LASV minigenome vRNP, Gaussia luciferase reporter; series mostly up to 57.5 µM

| Structure (SMILES) | Potency | activity change, negative = inhibition |
| --- | --- | --- |
| Nc1nc(Cl)nc2c1ncn2[C@@H]1O[C@H](CO)[C@@H](O)[C@H]1F | inactive | – |
| COc1ccc([C@H]2c3cc(OC)c(OC)cc3C[C@@H](C)[C@@H]2C)cc1OC | inactive | – |
| O=C(Nc1ccccc1Br)N[C@@H]1CCN(c2ccc(C(F)(F)F)cn2)C1 | inactive | – |
| Cc1cnc(C)c(C)n1 | inactive | – |
| CCOC(=O)c1cccc(C(=O)OCC)n1 | inactive | – |
| O=C(NC(Cc1ccccc1)C(=O)O)c1ccccc1 (stereo not drawn) | inactive | – |
| COc1cc(C)cc(C(=O)O)c1C1=C(O)c2cccc(O)c2C(=O)C1=O | inactive | – |
| O=C(NCO)c1cccnc1 | inactive | – |
| C/C=C/c1cc(OC)c2c(c1)[C@H](C)[C@@H](c1ccc(O)c(OC)c1)O2 | inactive | – |
| COC(=O)c1ccccc1OC | inactive | – |
| CC(C)(O)[C@H](O)COc1c2occc2cc2ccc(=O)oc12 | inactive | – |
| C[C@H]1[C@H](C)CC[C@]2(C)CC[C@]3(C)C(=CC(=O)C4[C@@]5(C)CC[C@H](O)C(C)(C)C5CC[C@]43C)[C@H]12 (stereo partly drawn) | inactive | – |
| Cc1csc(NC(=O)c2sc3nc4c(c(C(F)(F)F)c3c2N)CCC4)n1 | inactive | – |
| C[C@]12C=CC(=O)N[C@@H]1CC[C@H]1[C@H]3CC[C@@H](C(=O)Nc4cc(C(F)(F)F)ccc4C(F)(F)F)[C@@]3(C)CC[C@@H]12 | inactive | – |
| S=C(NCc1ccccc1)NCc1ccccc1 | inactive | – |
| CCCCC[C@H](O)/C=C/C=C/C/C=C\CCCC(=O)O | – | -30.5% [at 0.757 µM] (inactive) |
| COC(=O)c1c(C)cc(O)c(C=O)c1O | inactive | – |
| O=C(c1ccccc1)N1CCCCC1 | inactive | – |
